Experiment [1] can be described thus: qHTS RealTime-Glo MT Cell Viability Assay in HepG2 cells - 40 hour (AID 1224870). Note: nearly all actives have a fitted effect of over 50% in size. In short, it runs like this:
(§1)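 HepG2 cells mixed with RealTime-Glo MT reagents (NanoLuc plus cell-permeant prosubstrate) were seeded at 600 cells/well, incubated 5 h at 37 C/5% CO2, then pinned with compounds in DMSO; nonlytic luminescence tracked viability during 40 h treatment.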

Experiment [2] in a line: A CellTox Green Cytotoxicity Assay to monitor cytotoxicity in HEK293 cells - 40 hour (AID 1224871). Note: nearly all actives have a fitted effect of over 45% in size. Note: potency is the fitted concentration of half-maximal effect. In short, it runs like this:
(§2)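 Tox21 screen in HEK293: membrane-impermeant cyanine dye fluoresces on binding dead-cell DNA; compound pinned 5 h post-seeding, plates held at 37 C, signal read repeatedly through 40 h.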

A short description of experiment [3]: qHTS RealTime-Glo MT Cell Viability Assay in HEK293 cells - 16 hour (AID 1224872). Note: nearly all actives have a fitted effect of over 50% in size. Note: potency is the fitted concentration of half-maximal effect. In short, it runs like this:
(§3)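 Quantitative high-throughput screen of the Tox21 10K library in HEK293: cells and RealTime-Glo reagents plated together, compound added at 5 h, luminescence monitored through 40 h at 37 C.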
(qHTS replaces the single test concentration by a dilution series.)

Experiment [4] in a line: qHTS RealTime-Glo MT Cell Viability Assay in HepG2 cells - 8 hour (AID 1224873). Note: nearly all actives have a fitted effect of over 55% in size. The essentials:
as §1

A short description of experiment [5]: qHTS RealTime-Glo MT Cell Viability Assay in HEK293 cells - 40 hour (AID 1224874). Note: nearly all actives have a fitted effect of over 50% in size. Note: potency is the fitted concentration of half-maximal effect. The note with it: RealTime-Glo luminescence; max response: stronger effect = lower value. In short, it runs like this: (§4)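 HEK293 + NanoLuc + prosubstrate, 600 cells/well; 5 h, 37 C/5% CO2; compound 23 nL in DMSO by pintool; 37 C; luminescence read at 0, 8, 16, 24, 32 and 40 h time points.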

A short description of experiment [6]: A CellTox Green Cytotoxicity Assay to monitor cytotoxicity in HEK293 cells - 24 hour (AID 1224875). Note: nearly all actives have a fitted effect of over 45% in size. Note: potency is the fitted concentration of half-maximal effect. In short, it runs like this:
as §2

Experiment [7] is described as follows: A CellTox Green Cytotoxicity Assay to monitor cytotoxicity in HepG2 cells - 16 hour (AID 1224876). Note: nearly all actives have a fitted effect of over 45% in size. The essentials: (§5)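 Measurements at 0, 8, 16, 24, 32 and 40 h of treatment captured CellTox Green fluorescence in HepG2 cells that had been co-plated with reagent and preincubated 5 h at 37 C/5% CO2.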
The nature of experiment [8]: qHTS RealTime-Glo MT Cell Viability Assay in HepG2 cells - 32 hour (AID 1224877). Note: nearly all actives have a fitted effect of over 55% in size. In short, it runs like this: (§6)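 Compound treatment began 5 h after plating HepG2 cells (600/well) with NanoLuc luciferase and prosubstrate. Plates stayed at 37 C for 40 h; luminescence was captured at six time points, 0 h through 40 h.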
Experiment [9] is described as follows: A CellTox Green Cytotoxicity Assay to monitor cytotoxicity in HepG2 cells - 24 hour (AID 1224878). Note: nearly all actives have a fitted effect of over 45% in size. Note: potency is the fitted concentration of half-maximal effect. In short, it runs like this: as §5
The nature of experiment [10]: A CellTox Green Cytotoxicity Assay to monitor cytotoxicity in HepG2 cells - 40 hour (AID 1224879). Note: nearly all actives have a fitted effect of over 40% in size. Note: potency is the fitted concentration of half-maximal effect. The essentials:
as §5

A short description of experiment [11]: qHTS RealTime-Glo MT Cell Viability Assay in HEK293 cells - 0 hour (AID 1224880). The essentials: as §4
The nature of experiment [12]: A CellTox Green Cytotoxicity Assay to monitor cytotoxicity in HEK293 cells - 32 hour (AID 1224881). Note: nearly all actives have a fitted effect of over 40% in size. Note: potency is the fitted concentration of half-maximal effect. In short, it runs like this:
as §2

A short description of experiment [13]: A CellTox Green Cytotoxicity Assay to monitor cytotoxicity in HepG2 cells - 32 hour (AID 1224883). Note: nearly all actives have a fitted effect of over 50% in size. Note: potency is the fitted concentration of half-maximal effect. The essentials: as §5
The nature of experiment [14]: A CellTox Green Cytotoxicity Assay to monitor cytotoxicity in HEK293 cells - 8 hour (AID 1224884). Note: nearly all actives have a fitted effect of over 35% in size. Note: potency is the fitted concentration of half-maximal effect. The essentials: as §2
The nature of experiment [15]: qHTS RealTime-Glo MT Cell Viability Assay in HepG2 cells - 16 hour (AID 1224885). Note: nearly all actives have a fitted effect of over 50% in size. In short, it runs like this: as §6
The nature of experiment [16]: qHTS RealTime-Glo MT Cell Viability Assay in HEK293 cells - 24 hour (AID 1224886). Note: nearly all actives have a fitted effect of over 50% in size. Note: potency is the fitted concentration of half-maximal effect. In short, it runs like this:
as §3

Experiment [17] is described as follows: qHTS RealTime-Glo MT Cell Viability Assay in HEK293 cells - 8 hour (AID 1224887). In short, it runs like this:
as §4

Experiment [18] is described as follows: A CellTox Green Cytotoxicity Assay to monitor cytotoxicity in HEK293 cells - 16 hour (AID 1224888). Note: nearly all actives have a fitted effect of over 35% in size. Note: potency is the fitted concentration of half-maximal effect. The essentials: as §2
Experiment [19] is described as follows: qHTS RealTime-Glo MT Cell Viability Assay in HepG2 cells - 0 hour (AID 1224889). Note: nearly all actives have a fitted effect of over 50% in size. In short, it runs like this: as §6
Experiment [20] in a line: A CellTox Green Cytotoxicity Assay to monitor cytotoxicity in HepG2 cells - 0 hour (AID 1224882). Note: nearly all actives have a fitted effect of over 35% in size. The essentials: as §5

Values joined by “and” are separate entries in the source; they are usually repeats but may differ in a detail not shown here. Equal values may be shown once. Results filed as inconclusive are left out. Some structures have more than one record in an assay (separate samples or runs), and their calls can disagree. Active and inactive are the calls of the source. Calls come from the whole dose curve; as a rule, active = well fitted curve in the direction sought with a large enough effect in the repeat runs; inconclusive = weak or mixed curves; inactive = no such curve, though single readings can be large; an effect the other way counts as inactive or inconclusive.
% is set by controls: 0 for no effect and ±100 for the full control effect.

As to `NCc1cccnc1`, the Potency entry in experiment [1], in [2], in [3], in [4], in experiment [6] and in [7] was “inactive” in each case. For the same compound, the Potency entry in [8], in [9], in [10], in experiment [11], in experiment [12] and in experiment [13] was “inactive” in each case. In addition, the Potency entry in experiment [14], in experiment [15], in [16], in experiment [17], in experiment [18] and in experiment [19] was “inactive” in each case. The max response in experiment [5] is 0.404% (inactive) and -2.08% (inactive).
Turning to `CCCCNC(=O)n1c(NC(=O)OC)nc2ccccc21`, the Potency result in experiment [1], in experiment [2], in [3], in experiment [4], in experiment [6] and in [7] was “inactive” in each case. Moreover, the Potency entry in experiment [8], in experiment [9], in experiment [11], in experiment [12], in experiment [20] and in [14] was “inactive” each time. For the same compound, the Potency result in experiment [15], in experiment [16], in experiment [18] and in experiment [19] was “inactive” each time. Also, the Potency in [10] was 7.72 µM (active) and 11 µM (active); in experiment [13] it was 12.2 µM (active) and inactive.
In the case of `CC(C)(OOC(C)(C)c1ccccc1)c1ccccc1`, the Potency entry in experiment [1], in experiment [3], in [4], in experiment [8], in [9] and in experiment [10] was “inactive” in each case. The Potency entry in experiment [11], in experiment [13], in experiment [14], in experiment [15], in [16] and in [17] was “inactive” in each case. In experiment [19], the Potency entry is “inactive”. The Potency was 24.2 µM (active) and 49 µM (active) in experiment [2]; 48.3 µM (active) and 49 µM (active) in experiment [6]; 24.2 µM (active) and 49 µM (active) in experiment [12]; 43.6 µM (active) in experiment [18].
As to `C[C@]12CCC(=O)C[C@@H]1CC[C@@H]1[C@@H]2CC[C@]2(C)[C@@H](O)CC[C@@H]12`, the Potency result in experiment [1], in [4], in experiment [6], in experiment [7], in experiment [8] and in experiment [9] was “inactive” in each case. For the same compound, the Potency entry in [11], in [13], in experiment [14], in [15], in experiment [17] and in [18] was “inactive” each time. Besides, the Potency in experiment [2] is 43.1 µM (active) and inactive; in experiment [3], 21.6 µM (active); in experiment [5], 21.6 µM (active); in experiment [12], 38.4 µM (active) and inactive; in experiment [16] it was 21.6 µM (active).
In the case of `O=C(O)C(F)(F)C(F)(F)C(F)(F)C(F)(F)C(F)(F)C(F)(F)C(F)(F)F`, the Potency result in experiment [1], in experiment [2], in experiment [3], in [4], in experiment [6] and in [8] was “inactive” throughout. For the same compound, the Potency entry in [9], in experiment [10], in [11], in experiment [12], in experiment [20] and in experiment [13] was “inactive” in each case. Further, the Potency entry in experiment [14], in [15], in [16], in experiment [18] and in [19] was “inactive” throughout.
Consider `Cc1cc(Cl)ccc1OCCCC(=O)O`, for which the Potency entry in experiment [1], in experiment [2], in experiment [3], in [4], in experiment [6] and in experiment [8] was “inactive” in each case. For the same compound, the Potency entry in [9], in experiment [10], in experiment [11], in experiment [12], in experiment [20] and in experiment [13] was “inactive” throughout. Besides, the Potency entry in experiment [14], in experiment [15], in experiment [16], in experiment [17], in [18] and in experiment [19] was “inactive” throughout. Further, the max response in experiment [5] was 5.09% (inactive) and 8.04% (inactive).
For `NNC(=S)NN`, the Potency result in experiment [1], in experiment [2], in [3], in experiment [4], in experiment [6] and in experiment [7] was “inactive” each time. Also, the Potency result in experiment [8], in experiment [9], in experiment [10], in [11], in [12] and in experiment [20] was “inactive” in each case. Further, the Potency result in [13], in experiment [14], in experiment [15], in [16], in experiment [18] and in experiment [19] was “inactive” in each case. For the same compound, in experiment [5], the max response was 7.14% (inactive) and 10.3% (inactive).
Take `CCOP(=S)(OCC)O/N=C(\C#N)c1ccccc1`: the Potency entry in experiment [1], in [2], in experiment [3], in experiment [4], in experiment [6] and in experiment [7] was “inactive” throughout. Besides, the Potency result in experiment [8], in experiment [9], in [10], in experiment [11], in experiment [12] and in experiment [13] was “inactive” each time. Moreover, the Potency entry in experiment [14], in experiment [15], in experiment [16], in experiment [17], in experiment [18] and in [19] was “inactive” each time.
`CCCCCCCCCCCOC(=O)c1ccccc1C(=O)OCCCCCCCCCCC`: the Potency result in [1], in experiment [2], in experiment [3], in experiment [4], in experiment [6] and in [8] was “inactive” throughout. In addition, the Potency entry in [9], in experiment [10], in [11], in experiment [12], in [13] and in [14] was “inactive” throughout. For the same compound, the Potency result in experiment [15], in experiment [16], in experiment [18] and in experiment [19] was “inactive” each time.
For `O=Cc1ccco1`, the Potency entry in [1], in experiment [3], in experiment [4], in [8], in [9] and in experiment [10] was “inactive” each time. Moreover, the Potency entry in experiment [11], in [20], in experiment [13], in experiment [15], in experiment [16] and in [17] was “inactive” each time. The Potency entry in experiment [19] is “inactive”. In addition, the Potency in experiment [2] was 21.1 µM (active); in [12], 23.7 µM (active); in experiment [14], 42.2 µM (active) and inactive.
Turning to `COP(=S)(OC)Oc1ccc([N+](=O)[O-])cc1`, the Potency entry in experiment [1], in experiment [2], in [3], in experiment [4], in [6] and in [8] was “inactive” in each case. The Potency result in [9], in experiment [10], in [11], in experiment [12], in experiment [20] and in experiment [13] was “inactive” in each case. Besides, the Potency entry in experiment [14], in experiment [15], in experiment [16], in experiment [17], in experiment [18] and in [19] was “inactive” in each case.
For the compound `O=P(Oc1ccccc1)(Oc1ccccc1)Oc1ccccc1`, the Potency entry in [1], in experiment [2], in experiment [3], in [4], in experiment [6] and in experiment [7] was “inactive” each time. Moreover, the Potency result in experiment [8], in [9], in experiment [10], in [11], in [12] and in [13] was “inactive” throughout. In addition, the Potency result in experiment [14], in [15], in experiment [16], in experiment [17], in experiment [18] and in experiment [19] was “inactive” each time. The max response in experiment [5] is -17.9% (inactive) and -13.8% (inactive).
Turning to `COP(=O)(OC)OC`, the Potency entry in experiment [1], in experiment [2], in [3], in experiment [4], in [6] and in experiment [7] was “inactive” throughout. The Potency result in experiment [8], in experiment [9], in experiment [11], in experiment [12], in [20] and in [15] was “inactive” throughout. Further, the Potency result in experiment [16], in [17], in [18] and in experiment [19] was “inactive” each time. The Potency in [10] was 19.7 µM (active) and inactive; in [13] it was 24.7 µM (active) and inactive; in experiment [14], 39.2 µM (active) and inactive.
In the case of `CCC(C)c1ccc(O)cc1` (configuration not stated), the Potency result in experiment [1], in experiment [3], in [4], in [8], in [11] and in experiment [20] was “inactive” in each case. Moreover, the Potency result in experiment [15], in [16] and in experiment [19] was “inactive” throughout. In addition, the Potency in experiment [2] is 49.4 µM (active) and 43.6 µM (active); in experiment [6], 43.6 µM (active); in experiment [9] it was 43.6 µM (active); in experiment [10], 43.6 µM (active); in experiment [12], 43.6 µM (active); in [13] it was 43.6 µM (active).

These data come from PubChem BioAssay (Tox21).
